The results in this text go back to PubChem BioAssay.

In general, inhibition refers to the relative decrease from the control value, in per cent. One may read the viability as a read-out of living cells in per cent, often relative to untreated cells.

The test system of assay [1] is Hepatitis C virus NS3 helicase. The assay can be described thus: HCV NS3 helicase inhibitors, primary screen, biochemical, fluorescence polarization, LOPAC1280 library (AID 687035; in the data active = inhibition above about 37%). The conditions noted are these: Purified HCV NS3 helicase, Cy5-dT15 ssDNA binding fluorescence polarization; stronger effect = higher value; concentration not given here.
Assay [2] in a line: Cy5 fluorescence quenching or enhancement artefacts, artefact control for HCV NS3 helicase inhibitor project, biochemical, LOPAC1280 (AID 687037). The settings on record: Cy5-DNA-NS3h complex fluorescence interference counterscreen. Background: Counterscreens check selectivity or assay interference.
Assay [3] is described as follows: stimulators of nuclear beta-catenin in C2C12, primary screen, imaging, WNT3A-conditioned medium, mouse C2C12, NPC library (AID 1117326; in the data active = nuclear beta-catenin stimulation mostly above about 4.2%, no sharp cut-off; inactive = mostly below about 10%). The conditions noted are these: stronger effect = higher value.
Assay [4] in a line: stimulators of insulin release from INS-1E, primary screen, cell-based, 5 mM glucose, NPC library (AID 1117329;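 active = compound raises insulin release from rat beta cells at 5 mM glucose, no numeric limit stated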). The settings on record: rat INS-1E insulin secretion, at 10 µM, stronger effect = higher value.
The nature of assay [5]: growth inhibition of GSK3B-pretreated HCT116 cells – cell-based, CellTiter-Glo, 0.2 to 20 µM (AID 1117336;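 active = compounds lowering colon cancer cell viability after pretreatment blocking the GSK3B kinase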). The settings on record: HCT116 viability after GSK3B inhibitor, at 20 µM, stronger effect = higher value.
Assay [6] in a line: inhibition of endothelial tube formation, primary screen, imaging, VEGF stimulated, CD31 staining, tube area, NPC library (AID 1117340;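 active = compound that reduces growth-factor-driven endothelial tube area in a mixed cell culture, no cutoff stated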). The settings on record: VEGF-stimulated ADSC/ECFC co-culture, at 10 µM, stronger effect = higher value.
Assay [7] can be described thus: glucagon-like peptide 1 release enhancers, primary assay, NCI-H716 cell line, NPC library (AID 1117341;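 active = compound raises GLP1 secretion from the human gut endocrine cells, with no numeric limit stated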). The settings on record: NCI-H716 cells, at 10 µM, stronger effect = higher value.
Assay [8] is described as follows: HCT116 colon cancer cell growth inhibition, primary screen, CellTiter-Glo luminescence, NPC library (AID 1117342;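 active = compounds that lower survival of HCT116 colon cancer cells in the luminescence readout, no numeric limit stated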). The settings on record: at 20 µM (top of the series).
Assay [9] can be described thus: CellTiter-Glo luminescent readout of SW480 viability loss, NPC library primary (AID 1117343;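 active = compounds that lower viability of the colon cancer cells in the luminescence readout, with no numeric limit stated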). The conditions noted are these: CellTiter-Glo luminescence; at 20 µM (top of the series). Background: ATP-based viability assays read luminescence as a measure of living cells.
The nature of assay [10]: decreased DLD-1 cellular survival, CellTiter-Glo luminescent readout, NPC compound collection, primary HTS (AID 1117346;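 active = compounds that lower survival of DLD-1 colon cancer cells in the luminescence readout, no cutoff given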). The conditions noted are these: DLD-1 viability, CellTiter-Glo luminescence; at 20 µM (top of the series).
A short description of assay [11]: liver-stage malaria parasite growth inhibition, primary screen, cell-based, HepG2, luciferase luminescence, HepG2 viability (AID 624349; in the data active = parasite load remaining mostly below about 12%, no sharp cut-off; inactive = mostly above about 10%;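 also: 100% = mean of DMSO negative control wells on the same plate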). The settings on record: P. berghei liver stage in HepG2, luciferase luminescence, concentration not given here; parasite load remaining: stronger effect = lower value; viability: measured here: HepG2 viability without parasites.
A short description of assay [12]: Cy5 fluorescence interference with SSB-bound oligo, artefact control for HCV NS3 helicase inhibitor project, biochemical, NIH Clinical Collection, E. coli SSB (AID 743268).
In assay [13] the test system is Hepatitis C virus NS3 helicase. The assay can be described thus: HCV NS3 helicase inhibitors, primary screen, biochemical, fluorescence polarization, NIH Clinical Collection (AID 743270). The settings on record: NS3 helicase binding to Cy5-dT15 DNA, stronger effect = higher value, concentration not given here. On the technique in general: Fluorescence polarisation rises when a labelled molecule tumbles more slowly, as on binding a larger partner.

In assay [14] the target is Single-stranded DNA-binding protein (Escherichia coli (strain K12)) (UniProt P0AGE0). The assay can be described thus: E. coli SSB displacement from DNA, counter-screen for HCV NS3 helicase inhibitor project, biochemical, fluorescence polarization, NIH Clinical Collection (AID 743271; in the data active = inhibition above about 28%). The settings on record: stronger effect = higher value, concentration not given here.
Assay [15] is described as follows: fluorescence interference in NS3h assay format, artefact control for HCV NS3 helicase inhibitor project, biochemical, NIH Clinical Collection (AID 743272).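 Also: HCV NS3 helicase with a Cy5 labelled single stranded DNA probe.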 The conditions noted are these: fluorescence interference counterscreen, stronger effect = lower value.
The test system of assay [16] is Neuropilin-2 / VEGF-C interaction (human). Description: inhibitors of NRP2–VEGF-C binding, biochemical, microplate binding format, z-score (AID 743281). The settings on record: microplate NRP2/VEGF-C binding assay; stronger effect = lower value.

Where “and” joins values, the source holds several entries; their conditions need not be identical. Identical values can stand only once. Some structures have more than one record in an assay (separate samples or runs), and their calls can disagree. Calls of active or inactive are those of the source. Unless noted, no rule for the calls is given here.

In the case of `Cc1cnc(NC(=O)C2=C(O)c3ccccc3S(=O)(=O)N2C)s1`, the inhibition in assay [1] is -4% (inactive). In assay [2], the fluorescence ratio (interference) is 1 (inactive). Further, the nuclear beta-catenin stimulation is 2% (inactive) in assay [3] (at 10 µM) and -0.5% in assay [3] (stimulation, at 2 µM). Moreover, in assay [4], the insulin secretion stimulation is -1% (inactive). The viability decrease in assay [5] was -14.6% (inactive). Further, the tube area decrease in assay [6] is -8.1% (inactive). In [7], the GLP1 secretion stimulation is -2.4% (inactive). The inhibition of viability in assay [8] is 19.1% (inactive). Further, the values for the viability decrease (inhibition) in [9] and in assay [10] were 23.9% (inactive) and 4.7% (active), respectively.
Consider `O=C(O)/C=C/c1ccc(Cn2ccnc2)cc1`, for which, in [11], the parasite load remaining is 92.2% (inactive) and 85.3% (inactive) and 50.2% (inactive). For the same compound, the viability in assay [11] was 79.5% and 65.9% and 102%. Besides, the fluorescence ratio was 1.05 (inactive) in [12] and 0.97 (inactive) in [15]. Besides, the inhibition in [13] was -2.77% (inactive); in assay [14], -3.95% (inactive). For the same compound, the z-score in assay [16] is -0.108 (inactive). Also, the nuclear beta-catenin stimulation in assay [3] (at 10 µM) was -2.1% (inactive); in assay [3] (stimulation, at 2 µM) it was 1.2%. The insulin secretion stimulation in assay [4] was 1.9% (inactive). Moreover, the viability decrease in assay [5] was -15.3% (inactive). Besides, in [6], the tube area decrease was 3% (inactive). In addition, the GLP1 secretion stimulation in assay [7] is 5.1% (inactive). Also, in [8], the inhibition of viability was 6.1% (inactive). For the same compound, the viability decrease (inhibition) in assay [9] was 9.3% (inactive); in assay [10], 9% (inactive).
On to `CCc1c2c(nc3ccc(OC(=O)N4CCC(N5CCCCC5)CC4)cc13)-c1cc3c(c(=O)n1C2)COC(=O)[C@]3(O)CC`, for which the parasite load remaining in assay [11] was 136% (inactive) and 106% (inactive). The viability in [11] is 95.2% and 90.6%. In addition, the z-score in assay [16] was -0.00941 (inactive). Further, the nuclear beta-catenin stimulation in [3] (at 10 µM) was 11.6% (inactive); in [3] (stimulation, at 2 µM), 1.5%. Also, the insulin secretion stimulation in assay [4] was -1.1% (inactive). Moreover, the viability decrease in [5] was 67.4% (active). Besides, the tube area decrease in assay [6] was 97.9% (active). Further, the GLP1 secretion stimulation in [7] is 24% (active). Further, in assay [8], the inhibition of viability was 50.8% (active). In addition, the viability decrease (inhibition) in assay [9] was 21.7% (inactive); in assay [10] it was 8.7% (inactive).
As to `CN1CCC(=C2c3ccccc3CC(=O)c3sccc32)CC1`, the inhibition in assay [1] is -3% (inactive); in assay [13], -6.33% (inactive); in assay [14], -0.39% (inactive). Besides, the fluorescence ratio (interference) in [2] was 1 (inactive). Further, the fluorescence ratio is 0.97 (inactive) in assay [12] and 0.93 (inactive) in assay [15]. Besides, the z-score in assay [16] is -0.206 (inactive). Further, the nuclear beta-catenin stimulation in [3] (at 10 µM) was 1.3% (inactive); in assay [3] (stimulation, at 2 µM) it was -1.2%. In assay [4], the insulin secretion stimulation is 3.05% (inactive). Moreover, in assay [5], the viability decrease was 10.7% (inactive). Further, the tube area decrease in assay [6] was -3.1% (inactive). In addition, the GLP1 secretion stimulation in assay [7] is 5.2% (inactive). Further, the inhibition of viability in [8] was 15.7% (inactive). The results for the viability decrease (inhibition) in [9] and in assay [10] were 38.1% (inactive) and -6.6% (inactive), respectively.
In the case of `CN(C/C=C/C#CC(C)(C)C)Cc1cccc2ccccc12`, in [11], the parasite load remaining was 40.7% (inactive) and 65.8% (inactive) and 43.2% (inactive). Further, in assay [11], the viability was 99.2% and 68.9% and 104%. Also, the fluorescence ratio in assay [12] is 1.06 (inactive); in [15], 1 (inactive). Moreover, the inhibition in assay [13] is 1.19% (inactive); in assay [14] it was 4.52% (inactive). For the same compound, the z-score in assay [16] is 0.0743 (inactive). The nuclear beta-catenin stimulation was 5.3% (inactive) in assay [3] (at 10 µM) and 2.6% in [3] (stimulation, at 2 µM). Also, the insulin secretion stimulation in assay [4] is 3.2% (inactive). Also, the viability decrease in assay [5] was 84.2% (active). In addition, the tube area decrease in [6] is 5.2% (inactive). Moreover, the GLP1 secretion stimulation in [7] is -3.9% (inactive). Also, the inhibition of viability in assay [8] is 82.6% (active). For the same compound, the viability decrease (inhibition) is 121% (active) in [9] and 70.1% (active) in assay [10].
Turning to `CCOC(=O)[C@H](CCc1ccccc1)N[C@@H](C)C(=O)N1[C@H](C(=O)O)C[C@@H]2CCC[C@@H]21`, the fluorescence ratio is 1.01 (inactive) and 1.04 (inactive) in assay [12]; 0.79 (active) and 1.02 (inactive) in assay [15]. Besides, the inhibition in [13] was -1.98% (inactive) and -3.18% (inactive); in [14] it was -0.1% (inactive) and -0.48% (inactive). Moreover, the z-score in assay [16] is -0.497 (inactive). Further, the nuclear beta-catenin stimulation is 0.8% (inactive) in assay [3] (at 10 µM) and 1.9% in [3] (stimulation, at 2 µM). For the same compound, the insulin secretion stimulation in assay [4] was 1.25% (inactive). The viability decrease in [5] is 13.8% (inactive). Further, in assay [6], the tube area decrease was -11% (inactive). Also, in [7], the GLP1 secretion stimulation was 2.1% (inactive). Further, in assay [8], the inhibition of viability is 6.1% (inactive). Moreover, the viability decrease (inhibition) in assay [9] is -19% (inactive); in assay [10], -0.3% (inactive).
For `NS(=O)(=O)c1cc(C(=O)O)c(NCc2ccco2)cc1Cl`, the fluorescence ratio in assay [12] was 0.95 (inactive); in [15] it was 0.89 (inactive). For the same compound, the nuclear beta-catenin stimulation is 0.5% (inactive) in assay [3] (at 10 µM) and 1.3% in [3] (stimulation, at 2 µM). The insulin secretion stimulation in assay [4] is -2% (inactive). Besides, the viability decrease in [5] was -10.1% (inactive). For the same compound, the tube area decrease in [6] is 13% (inactive). For the same compound, the GLP1 secretion stimulation in assay [7] was 0.9% (inactive). For the same compound, the inhibition of viability in assay [8] is -10.4% (inactive). The viability decrease (inhibition) in assay [9] is -18% (inactive); in assay [10], -1.6% (inactive).
